Source: PubChem BioAssay (Tox21)
Inconclusive results are not listed. Entries that show only a call come without a potency. Active and inactive are the calls of the source. Calls follow the shape of the dose curve; as a rule, active = well fitted curve in the direction sought with a large enough effect in the signal ratio in the repeat runs (not every such curve was filed as active); inconclusive = weak or mixed curves, or a change in a side signal; inactive = no such curve, though single readings can be large or run the other way; the % refers to the signal ratio.

Experiment: qHTS assay to identify small molecule agonists of the NFkB signaling pathway (AID 1159509)
Conditions: NFkB-bla ME-180 cells, beta-lactamase FRET ratio, 5 h; series mostly up to 61 µM
Text: National Center for Advancing Translational Sciences [NCATS]
NIH Chemical Genomics Center [NCGC]
U.S. Environmental Protection Agency [EPA]
National Institutes of Environmental Health Sciences [NIEHS]
National Toxicology Program [NTP]
U.S. Food and Drug Administration [FDA]
Transcription factors and their stimulated target gene expression play pivotal roles across many cellular processes including responses to environmental stimuli. Proper regulation of associated pathways is critical to maintain cell health and function. Constitutive activation of transcription factor pathways has been implicated in tumors as it may block cellular functions such as apoptosis and lead to invasion and metastasis. One important transcription factor that stimulates gene expression in response to cytokines, UV radiation, and other stimuli is nuclear factor-kappa B (NFkB). To measure activation of the NFkB pathway, the CellSensor NFkB-bla ME-180 cell line (Life Technologies, Carlsbad, CA) that stably expresses beta-lactamase reporter gene under the regulation of a NF-kB response element was used. This assay allows measurement of the NFkB pathway activity induced by compounds in a ME-180 cell line. This system quantitates NF-kB activity using a FRET-based assay system where beta-lactamase expression disrupts FRET, allowing for fluorescent measurement of activity. This cell line has been used to screen the Tox21 10K compound library and to identify compounds that induce the NFkB pathway activity.
Tox21 Assay Protocol Summary:
NFkB-bla ME-180 cells were dispensed at 2,000 cells/6 uL of assay medium per well into black wall/clear-bottom 1536-well plates using a Multidrop Combi (ThermoFisher Scientific, Waltham, MA) dispenser. After the assay plates were incubated at 37 C and 5% CO2 for an overnight, 23 nL of compounds dissolved in DMSO, positive controls or DMSO only was transferred to the assay plate by a Pintool station (Kalypsys, San Diego, CA). The assay plates were incubated at 37 C and 5% CO2 for 5 hr. One uL of LiveBLAzer B/G FRET substrate (Life Technologies) was added using a Flying Reagent Dispenser (Aurora Discovery, San Diego, CA) and the plates were incubated at room temperature for 1.5 hr. Fluorescence intensity (405 nm excitation, 460 nm and 530 nm emissions) was measured using an Envision plate reader (PerkinElmer, Shelton, CT).

| SMILES | Potency |
| --- | --- |
| Clc1cc(Cl)nc(Cl)n1 | inactive |
| Oc1ccc(Cl)c2cccnc12 | inactive |
| Cc1[nH]cnc1CN1CCc2c(c3ccccc3n2C)C1=O | inactive |
| CCCCC(CC)COP(=O)(O)O (stereo not given) | inactive |
| OC[C@H]1O[C@@H](n2cnc3c(=S)nc[nH]c32)[C@H](O)[C@@H]1O | inactive |
| CCCCCCNC(=O)n1cc(F)c(=O)[nH]c1=O | inactive |
| C=Cc1ccc(S(=O)(=O)O)cc1 | inactive |
| CC1=C(Br)C(=O)C(Br)=C/C1=C(/c1ccccc1S(=O)(=O)O)c1cc(Br)c(O)c(Br)c1C | inactive |
| CN(C)CCC=C1c2ccccc2C=Cc2ccccc21 | inactive |
| Oc1cc2c(cc1O)[C@H]1c3ccc(O)c(O)c3OC[C@@]1(O)C2 | inactive |
| CCC(C)COC(C)=O (stereo not given) | inactive |
| CCCCCCCCC(CCCCCC)C(=O)O (stereo not given) | inactive |
| CO[C@]1(NC(=O)CSC(F)F)C(=O)N2C(C(=O)O)=C(CSc3nnnn3CCO)CO[C@H]21 | inactive |
| C[C@@H](CN(C)C)CN1c2ccccc2Sc2ccccc21 | inactive |
| CC(=O)N/N=C/c1ccc([N+](=O)[O-])o1 | inactive |
| CC(=O)OCC(=O)NCCCOc1cccc(CN2CCCCC2)c1 | inactive |
| Oc1cccc(O)c1O | inactive |
| CC(=O)OCC[N+](C)(C)C | inactive |
| CN1C[C@H](C(=O)N[C@]2(C)O[C@@]3(O)[C@@H]4CCCN4C(=O)[C@H](Cc4ccccc4)N3C2=O)C[C@@H]2c3cccc4[nH]cc(c34)C[C@H]21 | inactive |
| CCCCN(CCN(CCCC)C(=O)N1CCOCC1)C(=O)N1CCOCC1 | inactive |

| SMILES | Potency |
| --- | --- |
| Cc1ccc(Cl)c(Nc2ccccc2C(=O)O)c1Cl | inactive |
| COc1ccc(OC(=O)N(CC(=O)O)Cc2ccc(OCCc3nc(-c4ccccc4)oc3C)cc2)cc1 | inactive |
| CCOc1ccccc1O[C@H](c1ccccc1)[C@H]1CNCCO1 | inactive |
| N#CCCN(CCO)CCO | inactive |
| OC(CCN1CCCC1)(c1ccccc1)C1CCCCC1 (stereo not given) | inactive |
| CCC(=O)OC | inactive |
| COC(=O)CS | inactive |
| Cc1cc(=O)c2c(O)c3c(O)cc(=O)c4c3c3c(cc(O)c1c23)C(C)(C)C=4O | inactive |
| OCCOCC#CCOCCO | inactive |
| CNC(=O)c1cnn(-c2nc(N)c3ncn([C@@H]4O[C@H](CO)[C@@H](O)[C@H]4O)c3n2)c1 | inactive |
| CC1(C)O[C@@H]2C[C@H]3[C@@H]4C[C@H](F)C5=CC(=O)C=C[C@]5(C)[C@H]4[C@@H](O)C[C@]3(C)[C@]2(C(=O)CO)O1 | inactive |
| CCCCCC#CC(=O)OC | inactive |
| COC(=O)[C@H]1[C@H]2C[C@@H]3c4[nH]c5cc(OC)ccc5c4CCN3C[C@H]2C[C@@H](OC(=O)/C=C/c2ccc(O)c(OC)c2)[C@@H]1OC | inactive |
| C[C@@H](O[C@H]1OCCN(Cc2n[nH]c(=O)[nH]2)[C@H]1c1ccc(F)cc1)c1cc(C(F)(F)F)cc(C(F)(F)F)c1 | inactive |
| O=C(OCC(O)CO)c1ccccc1Nc1ccnc2cc(Cl)ccc12 (stereo not given) | inactive |
| O=Cc1c2ccccc2c(Cl)c2ccccc12 | inactive |
| CC(C)(c1ccccc1)c1ccccc1 | inactive |
| CCc1ccccc1 | inactive |
| CCCC(C(=O)OCCN(CC)CC)(c1ccccc1)c1ccccc1 | inactive |
| CN(C)CCN1C(=O)c2ccccc2N(C)c2ccccc21 | inactive |
